According to the supplement of paper PMC10338343:
± gives the standard deviation.

These sequences were tested on EfPiwi piRISC loaded with L1MC piRNA (26 nt) (assay: pre-steady-state target cleavage rate (min^-1); auxiliary factor: 500 nM Ephydatia muelleri Gtsf1; guide: L1MC piRNA 5'p-UAACUAAAUACUAUGCAAGCUGUAGG; MIWI and MILI are mouse PIWI proteins and EfPiwi is from a freshwater sponge; tags in brackets are library labels; higher = faster piRNA-guided slicing of the target).
How it was run: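 The pre-steady-state cleavage rate was calculated from a burst-and-steady-state fit. Data came from Cleave-'n-Seq, in which […] transcribed, DNA-blocked target RNA library was mixed with 1 nM active affinity-purified piRISC carrying one synthetic guide, with or without 500 nM GTSF1 partner protein, in HEPES–potassium acetate buffer at 33 °C for 0–8 or 0–960 min. Uncleaved targets were sequenced and normalised to depth and to weakly complementary targets, three trials were pooled, and k3 was capped at 0.0001 min^-1.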
UCCUGGAUGUCGAACCAUACUAAUUAGUUA was tested, and the “pre-steady-state target cleavage rate” value was < 0.0001. With UCCUGGAACAGCUUGCAUAGUAUAUAGUUA the “pre-steady-state target cleavage rate” value was 0.00501 ± 0.0025. In the case of UCCUGCUAGAGCUUCCAUAGUAUUUAGUUA, the “pre-steady-state target cleavage rate” value is reported as 0.00239 ± 0.0017. In the case of UCCUGGAUGUCGAACGUAAGGAUUUAGUUA, the “pre-steady-state target cleavage rate” value is reported as < 0.0001. In the case of UCCUGGAUCAGGAUGCAUAGUAUUUAGUUA, the “pre-steady-state target cleavage rate” value is reported as 0.0121 ± 0.0027. With UCCUGGAACAGCUUGCAUUGUAAUUAGUUA the “pre-steady-state target cleavage rate” value was 0.00225 ± 0.0022. In the case of UCCUGGAUCAGCUUGCAUAGUAUUUAGUUUA, the “pre-steady-state target cleavage rate” value is reported as 0.0394 ± 0.011. In the case of UCCUGGAUCUAGCUUGCAUAGUAUUUAGUUA, the “pre-steady-state target cleavage rate” value is reported as 0.0755 ± 0.019. UCCUGGUACAGCUUGCAUAGUAUAUUCAAA was tested, and the “pre-steady-state target cleavage rate” value was 0.00341 ± 0.0028. For UCCUGCUACAGCUUCCAUAGUAUUUUCAAA, the “pre-steady-state target cleavage rate” value was 0.0032 ± 0.0021. With UCCUGGAUCAGCUUGCAUACUAUUAAGUUA the “pre-steady-state target cleavage rate” value was 0.00253 ± 0.0023. For UCCUGGAACAGCUUGCAUAGUAUCUUAGUUA, the “pre-steady-state target cleavage rate” value was 0.0187 ± 0.0064. UCCUGCUACUGCUUGCAUAGUAUUUUGUUA was tested, and the “pre-steady-state target cleavage rate” value was 0.0061 ± 0.0024. UCCUGCUAGAGCAUGCAUAGUAUUUAGUUA was tested, and the “pre-steady-state target cleavage rate” value was 0.00618 ± 0.0015. For UCCUGGAUGUCGAACGUAUGUCUUUAGUUA, the “pre-steady-state target cleavage rate” value was < 0.0001. For UCCUGGUACAGCUUGCAAAGUAUUAAGUUA, the “pre-steady-state target cleavage rate” value was 0.00292 ± 0.0026.
